# Measurements: PubChem BioAssay (NCATS)
# Inconclusive results are not listed. The source made the active and inactive calls. Calls follow the shape of the dose curve; as a rule, active = well fitted inhibition curve with a large enough effect; inconclusive = small, poorly fitted or top-dose-only effect; inactive = flat fitted curve, though single readings scatter.
# Test system: CRL-7250
# Test: Cytotoxic Profiling of Annotated Libraries Using Quantitative High-Throughput Screening (AID 1296008); also: nearly all actives have a fitted effect of over 60% in size
# Details: Five cell lines viability, CellTiter-Glo ATP luminescence, 48-72 h; max response: active compounds read low
# In short: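 Cytotoxicity was measured as CellTiter-Glo ATP luminescence, read after 10 min at room temperature. Compound treatment of the cells lasted 48 or 72 hr at 37 degrees Celsius in a qHTS format.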
# % is scaled to controls: 0 for no effect and ±100 for the full control effect; potency is read from the fitted curve at half-maximal effect.
SMILES,Potency,max response,outcome
COc1c(C)cnc(Cn2cc(C#CCC(C)(C)O)c3c(Cl)nc(N)nc32)c1C,259 nM (active),–,–
COC(=O)N1CCC(n2ncc3c(N4CCOCC4)nc(-c4ccc(NC(=O)NC5CC5)cc4)nc32)CC1,259 nM (active),–,–
CCCCC1CCN(CCCN2C(=O)CCc3ccccc32)CC1,–,-13.3% (inactive),–
N#Cc1ccnc(Nc2cc(C3CCN(C4COC4)CC3)cc(N3CCC(F)(F)C3)n2)c1,11700 nM (active),–,–
CC1(C(=O)Nc2ccc(F)nc2)CCCN1c1nc(Nc2cc(C3CC3)[nH]n2)c2cccn2n1 (stereo not given),8200 nM (active),–,–
C=C1C(=O)O[C@@H]2C[C@H](C)[C@@H]3CC(=O)C(C)=C3C[C@H]12,10300 nM (active),–,–
CN1CCC(NC(=O)c2cc(-c3c(O)cc(O)cc3Oc3ccc([N+](=O)[O-])cc3)on2)CC1,366 nM (active),–,–
COC(C)(C)CCn1nc(Nc2c(C)cccc2C)c2cnc(Nc3ccc(OCCN4CCCC4)c(F)c3)nc21,1160 nM (active),–,–
Cc1nnc(C[C@@H]2C=C(c3ccc(Cl)cc3)c3ccccc3-n3c(C)nnc32)o1,651 nM (active),–,–
Cc1cc(-c2nc(-c3ccc(OC(F)(F)F)cc3)no2)nn1Cc1ccnc(N2CCN(C3CC3)CC2)c1,25.9 nM (active),–,–
COC1CC/C=C(\C)C(=O)Nc2cc(O)cc(c2)CC(C)CC(OC)C(O)C(C)/C=C(\C)C1OC(N)=O (stereo not given),3170 nM (active),–,–
CC(C)NCCCn1c(Sc2cc3c(cc2I)OCO3)nc2c(N)ncnc21,411 nM (active),–,–
CCOC(=O)c1cnc2ccc(-c3cncc(NS(=O)(=O)c4ccccc4)c3)cn12,4110 nM (active),–,–
CCNC(=O)Nc1ccc(-c2nc3c(c(N4CCOCC4C)n2)CCN(C2COC2)C3)cc1 (stereo not given),206 nM (active),–,–
CN1C(=O)c2sccc2N(C)c2nc(Nc3ccc(S(N)(=O)=O)cc3)ncc21,7410 nM (active),–,–
CN1CCN(Cc2ccc(NC(=O)Cc3ccc(Oc4cc(NC(=O)C5CC5)ncn4)cc3)cc2C(F)(F)F)CC1,5800 nM (active),–,–
CCc1c[nH]c2ncnc(N3CC[C@](N)(CNC(=O)c4ccc(F)cc4F)C3)c12,–,-13.8% (inactive),–
COc1ccc(C[C@H]2COC(=O)[C@@H]2Cc2ccc(O[C@@H]3O[C@H](CO)[C@@H](O)[C@H](O)[C@H]3O)c(OC)c2)cc1OC,893 nM (active),–,–
C=CC(=O)Nc1cccc(Nc2nc(Nc3ccc(NC4CN(CCF)C4)cc3OC)ncc2C(F)(F)F)c1,7310 nM (active),–,–
CC1CC(=O)C2=C(C1)C1OC1C1(O)C2C(=O)c2cccc(O)c2C1O (stereo not given),–,-42.8% (inactive),–

SMILES,Potency,max response,outcome
CCc1cc(C(N)=O)ccc1-n1nc(C(C)C)c2c(-n3cnc(-c4cnn(C)c4)c3)ccnc21,4110 nM (active),–,–
O=C1C(Cc2ccc(O)cc2)N2C(=O)CCN(C(=O)NCc3ccccc3)C2CN1Cc1cccc2ccccc12 (stereo not given),4610 nM (active),–,–
CC[C@@H](C)Nc1cc(C(=O)NC2CC3CCC(C2)N3c2ccc(C(=O)C3CC3)cn2)c(C)cc1C(N)=O (stereo not given in full),259 nM (active),–,–
Cn1c(=O)c2c(ncn2Cc2ccc(C(C)(C)C)cc2)n(C)c1=O,1300 nM (active),–,–
O=c1cc(NCCCN[C@@H]2CCOc3c(Br)cc(Br)cc32)[nH]c2ccsc12,–,1.96% (inactive),–
C/C1=C/CCC2=CC(OC2=O)C(C)(C)/C=C/C1=O (stereo not given),2310 nM (active),–,–
CCCC1(CCC)CCC2(CCN(CCCN(CC)CC)C2)CC1,4110 nM (active),–,–
CC[C@@H](C)Nc1cc(C(=O)NC2CC3CC[C@@H](C2)N3c2ccc(C(=O)C3CC3)cn2)c(C)cc1C(N)=O (stereo not given in full),231 nM (active),–,–
Cc1nc(-c2cn3c(n2)-c2ccc(-c4cnn(C(C)(C)C(N)=O)c4)cc2OCC3)n(C(C)C)n1,–,4.52% (inactive),–
CC(C)(C)c1ccc(C(=O)Nc2cc(Cl)c(Br)cc2C(=O)O)cc1,–,-0.778% (inactive),–
C/C1=C\[C@@H](C)C[C@@H](C)[C@@H](Cc2cnco2)OC(=O)/C(C)=C/[C@@H](C)C[C@@H](C)[C@@H](Cc2cnco2)OC1=O,2520 nM (active),–,–
COC1=CC(=O)C[C@@H](C)[C@@]12Oc1c(Cl)c(OC)cc(OC)c1C2=O,–,-44.3% (inactive),–
Cc1ccccc1C(C(=O)NC1CCCCC1)N(C(=O)Cn1cnc2ccccc21)c1cccc(F)c1 (stereo not given),–,-31.4% (inactive),–
CS(=O)(=O)c1ccc(Oc2cc(F)cc(C#N)c2)c2c1[C@H](O)C(F)(F)C2,–,–,inactive
O=C(Cc1cccc(OC(F)(F)F)c1)Nc1ccc(CCCCc2nnc(NC(=O)Cc3ccccn3)s2)nn1,16.6 nM (active),–,–
C#CCCCn1cc(-c2cccc3c2N[C@H](C)CC(=O)N3)cn1,–,-3.86% (inactive),–
COc1cc(N2CCC(N3CCN(C)CC3)CC2)ccc1Nc1ncc(Cl)c(Nc2ccccc2P(C)(C)=O)n1,2060 nM (active),–,–
COc1cc(O)cc(OC2OC(CO)C(O)C(O)C2O)c1 (stereo not given),–,-0.834% (inactive),–
CC(C)C[C@@H]1NC(=O)[C@@H](Cc2ccccc2)NC(=O)C(CCCCCC(=O)C2CO2)NC(=O)[C@@H]2CCCCN2C1=O (stereo not given in full),3550 nM (active),–,–
COc1cc(N2CCC(O)CC2)ccc1Nc1nc(Nc2ccccc2S(=O)(=O)C(C)C)c2[nH]cnc2n1,–,-7.74% (inactive),–
